TDP1 cell CPT = qHTS for Inhibitors of human tyrosyl-DNA phosphodiesterase 1 (TDP1): qHTS in cells in presence of CPT | chicken DT40 Tdp1-/-;hTDP1 cells + 20 nM CPT, ATP luminescence, 48 h | Potency, µM (doses to about 46.2 µM), for inactives: at the highest dose activity change, negative = growth inhibition, most hits filed as inhibitors | 420,000 tested, 12% active; note: potency is the fitted concentration of half-maximal effect; % is set by controls: 0 for no effect and ±100 for the full control effect; nearly all actives have a fitted effect of over 55% in size
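Chicken DT40 Tdp1-/- cells complemented with human TDP1, 400 cells/well, exposed to compounds plus 20 nM camptothecin for at least 48 h at 37 C; viability read as ATP content by CellTiter-Glo luminescence.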
TGFb SMAD3 inh = qHTS for Inhibitors of TGF-b | HepG2 CAGA-GFP TGF-b/SMAD3 reporter, GFP fluorescence, 18 h; TGF-beta stimulated, 500 pg/mL final | Potency, µM (doses to about 46.1 µM), for the others: top-dose activity, negative = inhibition, hits mostly inhibitors | 410,000 tested, 1.2% active | AID 588855, 2011; note: potency is the fitted concentration of half-maximal effect; % is set by controls: 0 for no effect and ±100 for the full control effect; nearly all actives have a fitted effect of over 65% in size
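Using HEPG2 CAGA-GFP reporter cells at 1000 cells/well, we pinned test compounds, stimulated with recombinant TGF-beta (500 pg/mL final) and measured total well GFP after 18 h.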
TDP1 block = qHTS Assay for Inhibitors of Tyrosyl-DNA Phosphodiesterase (TDP1); Tyrosyl-DNA phosphodiesterase 1 (Homo sapiens), Q9NUW8; recombinant TDP1, AlphaScreen DNA substrate cleavage; Potency, µM (doses to about 130 µM), without a hit: at the top dose activity change, negative = inhibition, usual class: inhibitors; 350,000 tested, 0.28% active; AID 485290, 2010; note: potency is the fitted concentration of half-maximal effect; % is set by controls: 0 for no effect and ±100 for the full control effect; nearly all actives have a fitted effect of over 40% in size
Target sequence (Q9NUW8 whole entry, looked up): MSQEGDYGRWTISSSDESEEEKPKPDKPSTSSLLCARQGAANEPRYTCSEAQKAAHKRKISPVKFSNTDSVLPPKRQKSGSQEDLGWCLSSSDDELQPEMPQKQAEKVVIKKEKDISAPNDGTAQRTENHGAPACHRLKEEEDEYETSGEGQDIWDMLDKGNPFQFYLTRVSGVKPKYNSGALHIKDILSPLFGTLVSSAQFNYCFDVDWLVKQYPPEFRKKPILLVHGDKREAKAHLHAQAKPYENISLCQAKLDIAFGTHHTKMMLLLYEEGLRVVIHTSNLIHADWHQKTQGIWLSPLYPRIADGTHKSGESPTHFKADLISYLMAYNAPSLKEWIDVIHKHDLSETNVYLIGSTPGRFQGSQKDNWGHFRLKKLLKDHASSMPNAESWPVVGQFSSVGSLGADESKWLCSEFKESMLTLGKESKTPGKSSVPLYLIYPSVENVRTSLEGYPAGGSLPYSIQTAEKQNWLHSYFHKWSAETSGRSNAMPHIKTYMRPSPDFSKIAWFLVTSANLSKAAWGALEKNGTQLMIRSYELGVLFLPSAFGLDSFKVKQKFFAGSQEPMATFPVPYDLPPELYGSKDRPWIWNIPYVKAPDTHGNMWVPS
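Tdp1 1 nM final; 15 min RT w/ cpd; substrate 15 nM, 5 min; beads 10 ug/ml, 10 min; AlphaScreen read. Neg ctrl: no enzyme.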
HepG2 tox = qHTS for Inhibitors of TGF-b: Cytotox Counterscreen | 410,000 tested, 0.76% active | HepG2 CAGA-GFP viability, ATP luminescence, 18 h | Potency, µM (series often up to 46.1 µM), for the others: at the top dose activity change, negative = cytotoxicity, actives largely listed as cytotoxic | AID 588856, 2011; note: potency is the fitted concentration of half-maximal effect
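HepG2 CAGA-GFP cells (1000/well, DMEM with 1% FBS) received compound, then TGF-beta at 500 pg/mL final, and were incubated 18 hours at 37 degrees C. Viability was read by CellTiter-Glo luminescence. Media-only wells were set as complete cell-killing and DMSO as no toxicity.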
DT40 TDP1 no CPT = qHTS for Inhibitors of human tyrosyl-DNA phosphodiesterase 1 (TDP1): qHTS in cells in absence of CPT. 420,000 tested, 15% active. Potency, µM (titrated, usually from 46.2 µM), without a hit: at the top dose activity change, negative = growth inhibition, hits mostly inhibitors. DT40 Tdp1-/- hTDP1 cells, no CPT, ATP luminescence, 48 h; note: potency is the fitted concentration of half-maximal effect; % is set by controls: 0 for no effect and ±100 for the full control effect; nearly all actives have a fitted effect of over 55% in size
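Luminescent ATP content (CellTiter-Glo) served as the growth readout. Knockout chicken DT40 cells expressing human TDP1 were exposed to compounds without camptothecin for a minimum 48 hr at 37 °C.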
IL-1B inflam inh = qHTS for Inhibitors of Inflammasome Signaling: IL-1-beta AlphaLISA Primary Screen. THP-1 LPS/ATP IL-1B secretion, AlphaLISA, 16 h; active compounds read low. AID 743279, 2014. activity change, % at 57.5 µM. 360,000 tested, 4.7% active; in the data active = activity change below about -50%; inconclusive = mostly about -30% to -49%; note: % is set by controls: 0 for no effect and ±100 for the full control effect
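THP-1 cells pretreated 1 hr with compounds (up to 57.5 uM final), then stimulated with LPS (250 ng/mL final) plus ATP (1.25 mM final); secreted IL-1B measured by AlphaLISA after 16 hr, decreased signal indicating inhibition.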
* hit, by the source's call; [ ] = dose if it differs, or a comment. Hits are enriched below; roughly 19% of the tested compounds scored in any of these assays. Unless noted, calls come from the whole dose curve; as a rule, active = well fitted curve in the direction sought with a large enough effect; inconclusive = small, poorly fitted or top-dose-only effect, or another doubt; inactive = no such curve, though single readings can be large; an effect the other way counts as inactive or inconclusive.

Screening CN(CC(=O)Nc1ccccc1Oc1ccccc1)Cc1ccccc1F returned TDP1 cell CPT inconclusive, TGFb SMAD3 inh inconclusive, TDP1 block -9%, HepG2 tox -17%, DT40 TDP1 no CPT inconclusive and IL-1B inflam inh -5.
Cc1[nH]c2ccc(F)cc2c1CCNC(=O)c1cc2cc(Cl)ccc2oc1=O was read as TDP1 cell CPT 2%, TGFb SMAD3 inh 8%, TDP1 block 6%, HepG2 tox 0% and DT40 TDP1 no CPT -24%.
O=C(NCCCn1ccnc1)c1ccccc1NS(=O)(=O)c1ccc(F)c(F)c1 was read as TDP1 cell CPT 16µM*, TGFb SMAD3 inh 12%, TDP1 block -5%, HepG2 tox 2%, DT40 TDP1 no CPT inconclusive and IL-1B inflam inh -2.
For CC(C)NC(=O)CSc1ncccc1-c1nc2ccccc2[nH]1 the results were TDP1 cell CPT -3%, TGFb SMAD3 inh 24%, HepG2 tox 14%, DT40 TDP1 no CPT -19% and IL-1B inflam inh -2.
`CC(=O)NC(c1cccc(F)c1)c1nc(-c2cccs2)cs1` (configuration not stated) gave TDP1 cell CPT -18%, TGFb SMAD3 inh -11%, HepG2 tox -14%, DT40 TDP1 no CPT inconclusive and IL-1B inflam inh inconclusive.
Screening CCOC(=O)c1ccccc1NC(=O)COC(=O)CCCOc1ccccc1 returned TDP1 cell CPT -9%, TGFb SMAD3 inh -14%, HepG2 tox -2%, DT40 TDP1 no CPT -14% and IL-1B inflam inh -6.
Cc1nn(-c2ccccc2)c2c1cc1c(=O)[nH]c(=O)nc-1n2-c1cccc(Cl)c1 was read as TDP1 cell CPT 9%, TGFb SMAD3 inh -10%, TDP1 block 0%, HepG2 tox 4% and DT40 TDP1 no CPT -3%.
CCc1cccc(C)c1NC(=O)Cn1nc(C)c2nn(-c3ccc(Cl)cc3)c(C)c2c1=O was read as TDP1 cell CPT 16µM*, TGFb SMAD3 inh inconclusive, TDP1 block 8%, HepG2 tox -13% and DT40 TDP1 no CPT 21µM*.
Cc1cc2cc(CN(CC3CCCO3)C(=S)Nc3ccccc3)c(=O)[nH]c2cc1C (configuration not stated) was read as TDP1 cell CPT 6.5µM*, TGFb SMAD3 inh inconclusive, TDP1 block 7%, HepG2 tox -17%, DT40 TDP1 no CPT 5.8µM* and IL-1B inflam inh -15.
`COCCNC(=S)N(CCc1c(C)[nH]c2ccc(F)cc12)Cc1ccco1` gave TDP1 cell CPT inconclusive, TGFb SMAD3 inh -43%, HepG2 tox -23%, DT40 TDP1 no CPT inconclusive and IL-1B inflam inh 30.
c1ccc(CN2C3=NCCCN3c3ccccc32)cc1 was read as TDP1 cell CPT -16%, TGFb SMAD3 inh -20%, TDP1 block 2%[56.1 µM], HepG2 tox -6%, DT40 TDP1 no CPT -32% and IL-1B inflam inh -4.
Screening O=C(NC1CCCCC1)C(c1cccc2ccccc12)n1c(=O)c(-c2cc3ccccc3[nH]2)nc2ccccc21 (configuration not stated) returned TDP1 cell CPT inconclusive, DT40 TDP1 no CPT 13µM* and IL-1B inflam inh 77.
Screening Cc1ccc(C(C)C)c(OCC(=O)Nc2cccc(S(=O)(=O)NC3=NCCCCC3)c2)c1 returned TDP1 cell CPT inconclusive, TGFb SMAD3 inh inconclusive, TDP1 block 0%, HepG2 tox -3%, DT40 TDP1 no CPT inconclusive and IL-1B inflam inh -18.
